Assay outcomes from PubChem.
BoNT A protease: BoNT A light chain protease inhibition; multiplex microsphere protease substrate cleavage, flow cytometry; inhibition, % at 10 µM; actives 0.17% (n = 360,000); AID 588499
Bead autofluor: flagged as autofluorescent in microsphere protease counterscreen; compound autofluorescence counterscreen, microsphere flow cytometry; hits give high values; fluorescence intensity (test concentration not listed); actives 3.1% (n = 360,000); AID 624483; in the data active = fluorescence intensity above about 16000; inconclusive = no clear call, values can overlap the other calls
BoNT-F LC inh: BoNT F light chain protease inhibition; inhibition, % at 10 µM; actives 0.22% (n = 360,000); AID 588497; Multiplex microsphere protease cleavage assay, flow cytometry; in the data active = inhibition above about 35%, passing the limit was not always enough; inconclusive = no clear call, values can overlap the other calls
VHR inh abs: DUSP3 (human) phosphatase inhibition; actives 0.52% (n = 290,000); AID 1654; inhibition, % at 13.3 µM; P51452; recombinant VHR phosphatase, pNPP absorbance; in the data active = inhibition above about 50%
Anthrax LF inh2: blocks Bacillus anthracis lethal factor protease. P15917. multiplex microsphere protease cleavage assay, LF. inhibition, % at 10 µM. actives 0.12% (n = 360,000)
Target sequence (P15917 whole entry, looked up): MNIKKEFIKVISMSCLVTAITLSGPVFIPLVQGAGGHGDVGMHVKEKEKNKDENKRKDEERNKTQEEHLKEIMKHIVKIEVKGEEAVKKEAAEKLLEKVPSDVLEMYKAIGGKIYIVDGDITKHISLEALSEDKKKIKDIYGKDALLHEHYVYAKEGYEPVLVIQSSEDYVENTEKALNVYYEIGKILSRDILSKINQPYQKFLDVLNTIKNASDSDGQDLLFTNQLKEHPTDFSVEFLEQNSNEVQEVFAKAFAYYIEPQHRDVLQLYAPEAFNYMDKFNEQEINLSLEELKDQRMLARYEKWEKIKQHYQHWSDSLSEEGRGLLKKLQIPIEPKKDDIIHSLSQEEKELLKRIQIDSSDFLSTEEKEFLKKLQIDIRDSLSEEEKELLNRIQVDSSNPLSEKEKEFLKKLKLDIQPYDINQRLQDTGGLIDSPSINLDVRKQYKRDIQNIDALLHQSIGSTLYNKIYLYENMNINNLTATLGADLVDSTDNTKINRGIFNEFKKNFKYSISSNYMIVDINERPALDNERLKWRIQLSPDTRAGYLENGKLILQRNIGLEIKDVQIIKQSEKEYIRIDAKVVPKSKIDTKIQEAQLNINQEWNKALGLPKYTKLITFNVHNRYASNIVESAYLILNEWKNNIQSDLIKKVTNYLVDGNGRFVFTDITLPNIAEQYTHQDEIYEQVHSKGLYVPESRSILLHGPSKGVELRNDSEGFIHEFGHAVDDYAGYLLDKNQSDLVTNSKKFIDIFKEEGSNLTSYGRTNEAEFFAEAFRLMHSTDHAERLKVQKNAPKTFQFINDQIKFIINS
3CLpro inhibitor: SARS-CoV 3CLpro protease inhibition. P0C6X7. recombinant SARS-CoV 3CLpro, quenched FRET peptide cleavage. inhibition, % at 6 µM. actives 0.14% (n = 290,000). AID 1706; in the data active = inhibition above about 12%
A number is an active result; i = inactive; ? = inconclusive; nt = not tested or not shown. Sampled rows, rich in hits. Any-hit rate of the full collection: about 3.9%. Rule as the data show it, unless noted: active = inhibition above about 30%; inconclusive = no clear call, values can overlap the other calls; inactive = below that.

SMILES | BoNT A protease | Bead autofluor | BoNT-F LC inh | VHR inh abs | Anthrax LF inh2 | 3CLpro inhibitor
O=C(Cn1nc(C(F)(F)F)c2c1CCC2)N1CCN(c2ccccc2)CC1 | i | 23434 | i | i | i | i
COc1ccc(-c2cc(C(=O)NC3CCCC3)no2)cc1OC | i | 22323 | i | i | i | i
CN(C)c1ccc(/C=C(\C#N)C(=O)Nc2nc3c(s2)CCN(Cc2ccccc2)C3)cc1 | i | i | 57.5 | i | i | i
O=S(=O)(Nc1ccc(Cc2ccncc2)cc1)c1ccc(Cl)c(Cl)c1 | i | 16421 | i | i | i | i
Cc1ccc(S(=O)(=O)Nc2ccc(NC(=O)CN3CCCCC3)c(Cl)c2)cc1 | i | 19818 | i | i | i | i
CC(C)CNC(=O)C1CCN(CC2CCCCC2)CC1 | i | i | i | i | i | i
Cc1nn(CCOc2ccccc2)c(=O)n1-c1ccccc1 | i | 22975 | i | i | i | i
Cc1nc(C(F)(F)F)ccc1C(=O)N1CCCC(C)(C(=O)O)C1 (configuration not stated) | i | i | i | nt | i | nt
CC(=O)Nc1cccc(C(=O)OC(C(=O)c2ccc(C)c(C)c2)c2ccccc2)c1 (configuration not stated) | i | 19826 | i | i | i | i
O=C(/C=C/c1ccc(-c2ccccc2[N+](=O)[O-])o1)c1ccc(F)cc1 | i | i | i | i | i | i
O=C(CCNC(=O)c1ccc([N+](=O)[O-])cc1)Nc1nc2ccccc2[nH]1 | i | i | i | nt | i | nt
CCCSc1ncnc2c1oc1ccccc12 | i | i | i | i | i | i
CCC(C(=O)Nc1ccc([N+](=O)[O-])cn1)c1ccccc1 (configuration not stated) | nt | nt | nt | i | nt | i
C=CCN(c1ccccc1OC)S(=O)(=O)c1cccc(C(=O)NCC(c2ccc(OC)cc2)N2CCCC2)c1 (configuration not stated) | i | 23106 | i | nt | i | nt
Cc1cc(C)cc(C(=O)Nc2c3c(nn2C(C)(C)C)CS(=O)(=O)C3)c1 | i | i | i | 51 | i | i
CC(C)[C@H](NC(=O)N1CC(=O)Nc2ccccc21)C(=O)Nc1nccs1 | i | i | i | i | i | i
NCCc1nnc(SCc2ccccc2Cl)o1 | i | i | 44.8 | i | ? | i
CC1Oc2ccccc2N(CC(=O)NCC2CCCO2)C1=O (configuration not stated) | i | 23344 | i | i | i | i
Cc1ccc(C2CC(=O)c3cnc(N4CCN(c5ccccc5)CC4)nc3C2)cc1 (configuration not stated) | i | i | i | i | i | i
CCOc1ccc(C(=O)N(CN2CCCC2=O)c2cccc(Cl)c2)cc1 | i | i | i | i | i | i
Cc1ccc(OCCCC(=O)NCc2ccco2)cc1 | i | 20751 | i | i | i | i
CCOC(=O)c1sc(N)c(C(=O)OCC)c1COC(=O)C1CC(=O)N(Cc2ccco2)C1 (configuration not stated) | i | ? | i | i | i | i
CCc1ccc(OCCCC(=O)NCc2ccco2)cc1 | i | i | i | i | i | i
CCCCOC(=O)C1=C(C)Nc2nnnn2C1c1ccc(OC)c(OC)c1OC (configuration not stated) | i | i | i | i | i | i
COC(=O)c1ccc(COc2cc(O)c3c(c2)OC(C)(C)CC3=O)cc1 | i | i | i | i | i | i
SMILES | BoNT A protease | Bead autofluor | BoNT-F LC inh | VHR inh abs | Anthrax LF inh2 | 3CLpro inhibitor
CCc1ccccc1NC(=O)c1ccc2nc(N3CCOCC3)sc2c1 | i | i | i | i | i | i
COc1cccc(OC)c1-c1nn2c(-c3ccco3)nnc2s1 | i | 20967 | i | i | i | i
N#CCC(=O)N/N=C/c1cc([N+](=O)[O-])ccc1N1CCCC1 | i | i | i | i | i | i
CC1CCN(S(=O)(=O)c2ccc3c(c2)c(=O)c(C(=O)NCc2cccs2)cn3C)CC1 | i | i | i | i | i | i
C=CCN=C(NC#N)SCC(=O)c1cccc(OC)c1 | ? | 22163 | i | i | i | i
CCC(=O)Nc1sccc1C(=O)OC | ? | 22995 | i | i | i | i
Cn1c(=O)cc(OCC(=O)N2CCN(c3cccc(C(F)(F)F)c3)CC2)c2ccccc21 | i | 20645 | i | i | i | i
CC1CN(C(=O)c2ccc(N3CCCCC3)c([N+](=O)[O-])c2)CC(C)O1 (configuration not stated) | i | i | i | i | i | i
CC(C)(C)C(=O)OCc1cn(-c2ccc(Cl)cc2)nn1 | ? | 19456 | i | i | i | i
O=C(c1ccccc1)c1ccc(OCC(O)CN2CCCCC2)cc1 (configuration not stated) | i | i | i | i | i | i
COc1cccc(N2CCN(c3c4c(nc5ncnn35)CCC4)CC2)c1 | i | 22408 | i | i | i | i
CCOc1cc(Cl)c(S(=O)(=O)NCc2cccnc2)cc1Cl | i | i | i | i | i | i
COc1ccc(-c2cc3nc(C)cc(C)n3n2)cc1 | i | 20324 | i | i | i | i
Cc1ccc2c(c1)N(CCC(=O)N1CCC3(CC1)OCCO3)C(=O)CO2 | i | 22602 | i | i | i | i
Cc1cc(Br)ccc1NC(=O)CN(C)C(=O)CSCc1ccccc1 | i | ? | i | nt | i | nt
COc1ccc2sc(NC(=O)CC(C)C)nc2c1 | i | 20332 | i | i | i | i
O=C(CCn1c(=O)[nH]c2ccsc2c1=O)N1CCN(c2cccc(Cl)c2)CC1 | i | ? | i | i | i | i
CCS(=O)(=O)Nc1cccc(C2=NN(S(=O)(=O)c3ccccc3)C(c3cccs3)C2)c1 (configuration not stated) | i | 22079 | i | i | i | i
CC(=O)c1cccc(NC(=S)NC(=O)c2ccccc2)c1 | i | i | i | i | i | i
COc1ccc(C(CNC(=O)c2cc3ccccc3cc2OC)N2CCCC2)cc1 (configuration not stated) | ? | 27989 | i | i | i | i
CCCOc1ccc(-c2nc(C#N)c(N3CCC(C(N)=O)CC3)o2)cc1 | i | 19961 | i | i | i | i
Cc1ccc(-c2nc(Nc3ccc(O)cc3)c3ccccc3n2)cc1 | i | i | i | 51 | i | i
COc1cccc(CCC(=O)N(C)C2CCCN(Cc3ccccc3F)C2)c1 (configuration not stated) | i | i | 36 | i | i | i
C/C(=N\NC(=O)c1ccccc1Cl)c1ccccn1 | i | i | i | i | i | i
CCOC(=O)c1sc2cc([N+](=O)[O-])cc(SCC(C)C)c2c1N | 31.5 | 20038 | i | i | i | i
Cc1c(C(=O)OCC(=O)N(C)Cc2ccc(Cl)cc2)oc2ccccc12 | i | i | i | nt | i | nt
COc1ccc(C(=O)O)cc1S(=O)(=O)Nc1ccccc1-c1ccccc1 | i | i | i | i | i | i
CCC(O)CNc1nc(-n2nc(C)cc2C)nc2sc3c(c12)CCCC3 (configuration not stated) | nt | nt | nt | i | nt | nt
CN(C(=S)Nc1ccc(F)cc1)C1(c2ccccc2Cl)CCCCC1=O (configuration not stated) | i | 24303 | i | i | i | i
Cc1c(OCc2nn[nH]n2)ccc2c(-c3ccccc3)cc(=O)oc12 | i | i | i | i | i | i
